# Bioassay records: PubChem, several laboratories
# This is a sample that favours compounds with a hit; in the whole collection about 5.4% have one here.
# Mdm2-MdmX inh: disrupts the human Mdm2-MdmX interaction. O15151+Q00987. inhibition, % at 8 µM. 330,000 tested, 3% active. SaOS-2 split-luciferase Mdm2/MdmX complementation, luminescence;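 active = inhibition of at least 50% at 8 µM in the primary screen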
# MPTP inh: permeability transition pore inhibition; isolated mouse mitochondria, Ca2+ swelling absorbance, 30 min; inhibition, % at 10 µM; 360,000 tested, 1.4% active; AID 602449;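 active = inhibition of 50% or more, scaled per plate between neutral and stimulator controls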;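 also: 0% = DMSO wells given calcium and 100% = 1 mM EGTA wells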
# SKKanGAS inh: SKKanGAS growth inhibition. 300,000 tested, 1.3% active. AID 1662. inhibition, % at 7.5 µM. S. pyogenes SKKanGAS, kanamycin growth, BacTiter-Glo, 6 h;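 active = mean replicate score, as percent of positive control median, at least 50; inconclusive = mean below 50 but one replicate at or above 50; inactive = mean and every replicate below 50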;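 also: strain carries kanamycin resistance gene driven by streptokinase promoter and grows in 40 µg/ml kanamycin; loss of luminescence reflects streptokinase promoter inhibition or plain growth inhibition; 0% = median of DMSO wells and 100% = positive control at its reference dose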
# Calb FLC: affects C. albicans growth with fluconazole; C. albicans CaCi-2 (fluconazole-resistant clinical isolate) + fluconazole, Alamar Blue growth, 48 h; growth inhibition, % (test concentration not listed); 300,000 tested, 0.57% active;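 active = growth inhibition above about 58% in most replicates, limit read from the data, passing the limit was not always enough; inconclusive = exactly half the replicates above a set limit; inactive = most replicates below a set limit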;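 also: all wells also contain fluconazole at 8 µg/ml as a sub-toxic cotreatment; 0% = median of DMSO wells and 100% = median of geldanamycin control wells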
# CSC inhib: blocks cancer stem cells | cancer stem cell-like cells viability, luminescence | inhibition, % at 7.5 µM | 300,000 tested, 1.1% active | AID 2717; in the data active = inhibition above about 75%; inconclusive = no clear call, values can overlap the other calls; tested in HMLE shEcad cells
# Beta apoptosis: beta cell apoptosis inhibition | INS-1E cytokine-induced death, ATP luminescence, 48 h; percent of positive-control rescue, neutral wells zero | protection from apoptosis, % (concentration not given with the values) | 300,000 tested, 0.8% active | AID 435005;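 active = Every replicate reaches about 75%, or at least half do and their mean reaches it too, limit read from the data; inconclusive = At least half of replicates reach the limit but their mean does not; inactive = Under half of replicates reach the limit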;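 also: 0% = cytokine-treated negative control wells and 100% = positive control rescue; higher means more ATP so stronger rescue from cytokine killing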
# Mdm2-MdmX conf: human Mdm2/MdmX binding inhibition, confirmed; inhibition, % at 8 µM; luminescent assay; 10,000 tested, 55% active; shares compounds with Mdm2-MdmX inh; AID 489028; in the data active = inhibition above about 40%
# FLuc counter: full-length luciferase inhibition in Mdm2/MdmX counter-screen | shares compounds with Mdm2-MdmX inh | SaOS-2 full-length luciferase counterscreen, luminescence | inhibition, % at 8 µM | 6,200 tested, 77% active | AID 504607;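 active = mean inhibition at 8 µM reaching about 37%, which flags the compound as non-specific, limit read from the data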;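 also: p53-null SaOS-2 cells with luciferase driven by a doxycycline-inducible promoter; compound on cells about two nights before reading with doxycycline added after day one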
# Numbers without * were called inactive; ? = inconclusive; . = no result given.
SMILES,Mdm2-MdmX inh,MPTP inh,SKKanGAS inh,Calb FLC,CSC inhib,Beta apoptosis,Mdm2-MdmX conf,FLuc counter
COc1ccc(C(=O)NC2CCCc3c2cnn3-c2cc(F)cc(F)c2)c(OC)c1OC (configuration not stated),53*,-2,8,3,26,3,47*,57*
Cc1ccc(-n2c(=O)[nH]c3cc(C(=O)NC4CCN(Cc5ccccc5)CC4)ccc3c2=O)cc1,87*,1,-2,-4,-9,2,26,.
CCc1ccc(NC(=O)CSc2nc3ccccc3c(=O)n2CCCC(=O)N2CCCC2)cc1,52*,8,3,3,40,.,49*,42*
COc1ccc2oc(=O)c(-c3csc(Nc4ccc(O)cc4)n3)cc2c1,54*,1,104*,-6,3,-6,19,133*
COc1ccc(-c2nc(-c3ccccc3)nc(N3CCN(C)CC3)c2C#N)cc1,47,-3,13,0,46,.,.,.
Cc1onc(-c2ccccc2)c1C(=O)NCc1ccco1,6,11,-7,-1,2,-6,.,.
COc1ccc(-c2coc3cc4oc(=O)cc(C)c4cc23)cc1F,71*,-2,-14,3,-11,12,46*,105*
CCN1CCCC1CNCc1ccc(OCc2ccc(Cl)nc2)c(OC)c1 (configuration not stated),15,0,17,-4,-6,-8,.,.
COc1ccc(/C=N/NC(=O)c2cccc(Br)c2)cc1Cn1cc(Cl)cn1,60*,4,10,4,.,1,50*,67*
C=CCC[C@@H](Cc1ccc(F)cc1)C(=O)OC[C@@H](Cc1c[nH]c2ccccc12)NC(=O)[C@H](CC=C)CC(=O)N[C@H](CO)Cc1ccccc1,76*,2,.,.,.,9,25,.
Cc1cc(NO)c(C(C)C)cc1N=O,60*,4,-3,11,2,0,36,.
Cc1cc(C)nc(-n2nc(C)cc2NC(=O)COC(=O)CCC(=O)c2cccs2)n1,24,-1,0,-1,-8,1,.,.
COc1ccc(NC(=O)C2Cc3c(-c4ccc(NC(C)=O)cc4)ccnc3O2)cc1OC (configuration not stated),.,0,.,.,.,.,.,.
Cc1sc2ncnc(N3CCC(C(=O)Nc4nc(-c5cccs5)cs4)CC3)c2c1C,86*,0,40,-6,-1,31,93*,43*
O=C(Cc1ccc(Cl)cc1)Nc1ccc2oc(=O)ccc2c1,10,10,-2,-3,-4,7,.,.
C/C(=N\NC(=O)CCC(=O)N/N=C(\C)c1ccc(C)o1)c1ccc(C)o1,-9,1,0,-7,1,-5,.,.
CCCCc1ccc(/C=C(\C#N)C(N)=S)s1,-30,1,.,.,.,.,.,.
Cn1c(=N)n(CC(=O)c2ccc(Br)s2)c2ccccc21,12,11,1,-18,0,-3,.,.
CC(C)NCCCOc1ccc(C(C)(C)c2ccccc2)cc1,13,8,1,-8,-25,.,.,.
CCCCCCN(C(=O)CCCCCN1C(=O)NC(c2ccc([N+](=O)[O-])cc2)C(C(=O)OCc2ccccc2)=C1C)C(C(=O)NCCCC)c1ccc(OCC(=O)OC)c(C(=O)OC)c1 (configuration not stated),34,.,18,1,54,-1,.,.
COc1cc(C(CCN2CCCC2)c2c(OC)cc(OC)c3c(-c4ccccc4)cc(=O)oc23)cc(OC)c1OC (configuration not stated),78*,-1,8,-15,-11,-1,32,.
CC(/C=C(\NC(=O)c1ccccc1)C(=O)N=Nc1c(O)[nH]c2ccc(C)cc12)=C\c1ccccc1,64*,1,42,50,15,34,47*,82*
c1ccc(C2=Nn3c(nnc3-c3cccs3)SC2)cc1,4,3,-1,4,-17,.,.,.
Cc1cc(NCCCn2ccnc2)n2ncc(-c3ccccc3)c2n1,74*,-5,.,.,1,2,70*,134*
Cc1cc(C)c2nc(-c3ccccn3)cc(C(=O)NCCc3ccc(S(N)(=O)=O)cc3)c2c1,44,1,11,31,25,10,.,.
SMILES,Mdm2-MdmX inh,MPTP inh,SKKanGAS inh,Calb FLC,CSC inhib,Beta apoptosis,Mdm2-MdmX conf,FLuc counter
O=C(NCC(=O)c1ccccc1)OCc1ccc([N+](=O)[O-])cc1,18,-1,-7,3,-6,0,.,.
CCC(=O)c1ccc(OCC(=O)NCCCN2CCOCC2)cc1,.,1,.,.,.,.,.,.
CCOC(=O)c1sc2nc(CSc3ccccc3Cl)[nH]c(=O)c2c1C,52*,0,14,3,5,2,-2,.
CC1(C)Cc2c(c(N3CCOCC3)nc3snc(N)c23)CO1,83*,-2,0,-44,21,67,31,.
COc1ccc(NC(=O)Cn2c3ccccc3c3nc4n(c(=O)c32)CCS4)cc1,70*,0,11,43,4,14,12,.
COC(=O)CSC1=C(C#N)C(=O)NC2(CCCCC2)S1,-5,-1,3,22,-14,-2,.,.
O=C(Cn1c(=O)n(Cc2ccco2)c(=O)c2ccccc21)Nc1cccc(Cl)c1,41,2,10,5,-9,.,.,.
CC1(C(=O)NCc2ccccc2Br)CCN1Cc1ccccc1OC(F)F (configuration not stated),.,0,.,.,.,.,.,.
O=[N+]([O-])c1ccc(Cl)cc1Sc1nc2ccccc2o1,54*,1,67*,53,22,-1,16,.
CC(=O)c1ccc(Nc2cc(C)nc3c(C)cc(C)cc23)cc1,64*,1,7,-7,-7,77*,61*,65*
Cc1c(C)n(CCN(C)C)c2ccc(C(=O)OCCN(C)C)cc12,.,0,6,4,38,10,.,.
O=C(NCc1ccc(F)cc1)C(c1ccccc1)c1ccccc1,-9,-1,17,-2,14,-5,.,.
Cc1ccc(NCc2nnc(SCC(=O)c3ccc4c(c3)OCCO4)o2)c(C)c1,57*,0,3,5,.,.,7,.
Cc1nnc2ccc(-c3cccc(NS(=O)(=O)c4ccccc4Cl)c3)nn12,56*,-1,41,9,13,5,57*,55*
